Among the data in article PMC7862700, “An all-to-all approach to the identification of sequence-specific readers for epigenetic DNA modifications on cytosine” are binding signal values, retold here.

Common to all, as to test: DAPPL (digital affinity profiling via proximity ligation, sequencing); 10 mM Tris-HCl pH 7.5, 50 mM NaCl, 1 mM DTT, 4% glycerol, room temperature, 30 min; GST-TFs on glutathione beads, 16-mer random dsDNA library, 0.1% formaldehyde crosslink after washing; high values mean tight binding
The target of assay [1] is T1, FEV (Homo sapiens, UniProt Q99581 1-238).
T1 sequence: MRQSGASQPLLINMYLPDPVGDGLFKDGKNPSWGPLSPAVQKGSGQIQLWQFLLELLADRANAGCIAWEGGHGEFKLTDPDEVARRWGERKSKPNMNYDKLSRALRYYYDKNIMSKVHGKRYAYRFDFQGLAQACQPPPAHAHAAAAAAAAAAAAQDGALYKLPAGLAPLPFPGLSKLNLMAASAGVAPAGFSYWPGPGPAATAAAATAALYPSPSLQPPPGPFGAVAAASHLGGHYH
As to conditions: protein: recombinant; tags: N-terminal GST; dsDNA, one strand shown. The method in brief:
(§1)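 Human transcription factors were made in yeast as GST fusions, captured on glutathione beads and barcoded with DNA. With a tag-only sample included, the pool was incubated with 200 nmole of a random double-stranded 16-mer DNA library in Tris/NaCl/DTT/glycerol buffer at room temperature for 30 min, then crosslinked with 0.1% formaldehyde after washing, ligated by proximity, amplified and sequenced. For binding signal, each hexamer's read frequency for a factor is divided by its frequency for the tag-only sample.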

Assay [2] has as its target ETV5 (Homo sapiens, UniProt P41161 1-510). As to conditions: protein: recombinant; tags: N-terminal GST; dsDNA, one strand shown. The method in brief: as §1
The target of assay [3] is HSF1 (Homo sapiens, UniProt Q00613 1-529). As to conditions: protein: recombinant; tags: N-terminal GST; chain copies: 3; dsDNA, one strand shown. A digest of the protocol: as §1
The target in assay [4] is T2, SPIC (Homo sapiens, UniProt Q8N5J4 1-248).
T2 sequence: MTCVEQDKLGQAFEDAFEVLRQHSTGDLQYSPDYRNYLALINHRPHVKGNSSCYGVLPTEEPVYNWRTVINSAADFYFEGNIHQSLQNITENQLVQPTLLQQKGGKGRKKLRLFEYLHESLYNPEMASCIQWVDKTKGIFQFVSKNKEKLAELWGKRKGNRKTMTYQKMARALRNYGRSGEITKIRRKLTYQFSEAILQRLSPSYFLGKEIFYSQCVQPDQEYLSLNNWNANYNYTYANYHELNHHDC
Particulars: protein: recombinant; tags: N-terminal GST; dsDNA, one strand shown. A digest of the protocol:
as §1

Assay [5] concerns the target ELF4 (Homo sapiens, UniProt Q99607 1-663). Particulars: protein: recombinant; tags: N-terminal GST; dsDNA, one strand shown. A digest of the protocol: as §1
Assay [6] deals with T3, ELK4 (Homo sapiens, UniProt P28324-2 1-405).
T3 sequence: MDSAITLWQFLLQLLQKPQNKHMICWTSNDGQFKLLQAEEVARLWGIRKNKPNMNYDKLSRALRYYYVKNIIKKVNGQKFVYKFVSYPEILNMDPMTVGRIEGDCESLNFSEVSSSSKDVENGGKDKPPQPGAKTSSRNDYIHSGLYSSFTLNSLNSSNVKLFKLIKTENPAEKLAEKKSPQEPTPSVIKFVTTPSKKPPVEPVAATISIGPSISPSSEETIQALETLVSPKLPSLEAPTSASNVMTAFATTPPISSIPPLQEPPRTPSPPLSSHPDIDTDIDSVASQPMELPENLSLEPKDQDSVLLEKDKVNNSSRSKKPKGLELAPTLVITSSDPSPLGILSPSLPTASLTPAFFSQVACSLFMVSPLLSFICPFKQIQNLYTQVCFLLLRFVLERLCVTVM
As to conditions: protein: recombinant; tags: N-terminal GST; dsDNA, one strand shown. The method in brief:
as §1

Assay [7] concerns the target T4, ETV2 (Homo sapiens, UniProt O00321 1-342).
T4 sequence: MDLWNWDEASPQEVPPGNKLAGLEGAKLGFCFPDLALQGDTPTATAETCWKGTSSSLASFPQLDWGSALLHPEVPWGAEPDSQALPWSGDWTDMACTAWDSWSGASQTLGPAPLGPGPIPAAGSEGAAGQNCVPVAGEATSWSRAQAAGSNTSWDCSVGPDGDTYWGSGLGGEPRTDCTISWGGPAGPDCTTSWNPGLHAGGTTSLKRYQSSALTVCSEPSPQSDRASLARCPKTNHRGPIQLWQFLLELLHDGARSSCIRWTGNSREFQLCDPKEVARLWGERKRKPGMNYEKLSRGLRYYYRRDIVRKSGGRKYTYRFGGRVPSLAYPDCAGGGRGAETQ
As to conditions: protein: recombinant; tags: N-terminal GST; dsDNA, one strand shown. A digest of the protocol: as §1

Assay [8] has as its target T5, ELF3 (Homo sapiens, UniProt P78545 1-371).
T5 sequence: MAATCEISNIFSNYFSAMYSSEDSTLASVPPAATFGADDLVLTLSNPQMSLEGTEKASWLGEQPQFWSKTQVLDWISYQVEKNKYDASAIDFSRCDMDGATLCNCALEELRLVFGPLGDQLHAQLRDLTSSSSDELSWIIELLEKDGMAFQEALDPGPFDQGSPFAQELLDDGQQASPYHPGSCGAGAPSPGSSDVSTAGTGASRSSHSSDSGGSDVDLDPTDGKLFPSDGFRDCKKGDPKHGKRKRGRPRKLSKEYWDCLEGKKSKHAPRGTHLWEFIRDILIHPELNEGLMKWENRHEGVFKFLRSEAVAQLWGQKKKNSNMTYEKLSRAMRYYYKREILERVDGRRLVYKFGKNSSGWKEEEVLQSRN
Particulars: protein: recombinant; tags: N-terminal GST; dsDNA, one strand shown. A digest of the protocol:
as §1

Assay [9] concerns the target CRX (Homo sapiens, UniProt O43186 1-299). Particulars: protein: recombinant; tags: N-terminal GST; dsDNA, one strand shown. The method in brief: as §1
Assay [10] deals with ETV1 (Homo sapiens, UniProt P50549 1-477). As to conditions: protein: recombinant; tags: N-terminal GST; dsDNA, one strand shown. The method in brief: as §1
The target in assay [11] is T6, ERF (Homo sapiens, UniProt P50548 1-548).
T6 sequence: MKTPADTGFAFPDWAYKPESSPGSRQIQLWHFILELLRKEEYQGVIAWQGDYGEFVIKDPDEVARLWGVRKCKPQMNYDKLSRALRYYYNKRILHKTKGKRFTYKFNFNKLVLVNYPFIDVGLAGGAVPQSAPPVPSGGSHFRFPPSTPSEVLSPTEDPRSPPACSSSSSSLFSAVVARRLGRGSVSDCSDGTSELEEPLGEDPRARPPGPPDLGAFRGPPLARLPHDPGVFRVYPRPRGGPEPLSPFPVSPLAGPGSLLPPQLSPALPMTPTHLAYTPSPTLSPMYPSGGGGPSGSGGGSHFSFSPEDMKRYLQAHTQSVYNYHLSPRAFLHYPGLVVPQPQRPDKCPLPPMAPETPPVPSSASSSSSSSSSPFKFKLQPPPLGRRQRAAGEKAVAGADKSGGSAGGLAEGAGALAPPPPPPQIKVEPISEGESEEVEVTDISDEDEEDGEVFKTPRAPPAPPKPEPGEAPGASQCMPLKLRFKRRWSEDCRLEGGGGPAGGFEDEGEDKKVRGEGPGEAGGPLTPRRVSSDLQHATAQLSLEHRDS
As to conditions: protein: recombinant; tags: N-terminal GST; dsDNA, one strand shown. A digest of the protocol: as §1

Assay [12] concerns the target T7, ETV3L (Homo sapiens, UniProt Q6ZN32 1-361).
T7 sequence: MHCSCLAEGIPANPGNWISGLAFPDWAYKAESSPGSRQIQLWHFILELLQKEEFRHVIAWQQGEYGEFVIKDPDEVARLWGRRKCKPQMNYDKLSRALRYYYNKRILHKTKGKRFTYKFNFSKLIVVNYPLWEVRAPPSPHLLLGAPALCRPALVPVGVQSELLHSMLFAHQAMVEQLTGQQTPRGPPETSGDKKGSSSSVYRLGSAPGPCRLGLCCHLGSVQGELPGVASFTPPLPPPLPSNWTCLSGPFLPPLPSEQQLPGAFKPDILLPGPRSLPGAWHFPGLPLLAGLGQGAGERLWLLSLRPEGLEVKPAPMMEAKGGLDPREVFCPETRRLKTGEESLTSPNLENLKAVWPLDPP
As to conditions: protein: recombinant; tags: N-terminal GST; dsDNA, one strand shown. The method in brief: as §1

For assay [13], the target named is T8, ETS2 (Homo sapiens, UniProt P15036 1-469).
T8 sequence: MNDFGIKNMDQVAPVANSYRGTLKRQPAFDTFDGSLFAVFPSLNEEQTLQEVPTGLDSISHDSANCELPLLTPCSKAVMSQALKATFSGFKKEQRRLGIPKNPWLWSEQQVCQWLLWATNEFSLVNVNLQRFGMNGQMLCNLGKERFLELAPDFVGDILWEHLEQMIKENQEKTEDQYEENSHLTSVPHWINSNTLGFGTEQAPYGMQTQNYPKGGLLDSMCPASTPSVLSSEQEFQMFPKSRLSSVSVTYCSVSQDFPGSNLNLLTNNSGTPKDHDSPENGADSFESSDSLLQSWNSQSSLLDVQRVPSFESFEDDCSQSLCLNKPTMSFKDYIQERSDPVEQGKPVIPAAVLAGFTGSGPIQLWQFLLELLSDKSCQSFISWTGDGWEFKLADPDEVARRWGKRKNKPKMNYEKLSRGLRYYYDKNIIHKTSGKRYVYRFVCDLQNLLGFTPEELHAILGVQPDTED
As to conditions: protein: recombinant; tags: N-terminal GST; dsDNA, one strand shown. The method in brief:
as §1

The target of assay [14] is T9, SPDEF (Homo sapiens, UniProt O95238 1-335).
T9 sequence: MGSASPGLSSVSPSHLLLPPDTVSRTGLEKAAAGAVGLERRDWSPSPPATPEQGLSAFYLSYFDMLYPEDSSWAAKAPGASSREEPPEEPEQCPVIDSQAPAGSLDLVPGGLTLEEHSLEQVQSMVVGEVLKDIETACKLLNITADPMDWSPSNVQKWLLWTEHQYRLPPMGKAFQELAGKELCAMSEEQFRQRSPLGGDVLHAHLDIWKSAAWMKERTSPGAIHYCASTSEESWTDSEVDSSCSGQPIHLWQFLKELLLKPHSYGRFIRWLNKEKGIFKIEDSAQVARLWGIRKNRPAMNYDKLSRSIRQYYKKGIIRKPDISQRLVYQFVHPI
Particulars: protein: recombinant; tags: N-terminal GST; dsDNA, one strand shown. A digest of the protocol: as §1

Assay [15] deals with T10, ETV7 (Homo sapiens, UniProt Q9Y603 1-341).
T10 sequence: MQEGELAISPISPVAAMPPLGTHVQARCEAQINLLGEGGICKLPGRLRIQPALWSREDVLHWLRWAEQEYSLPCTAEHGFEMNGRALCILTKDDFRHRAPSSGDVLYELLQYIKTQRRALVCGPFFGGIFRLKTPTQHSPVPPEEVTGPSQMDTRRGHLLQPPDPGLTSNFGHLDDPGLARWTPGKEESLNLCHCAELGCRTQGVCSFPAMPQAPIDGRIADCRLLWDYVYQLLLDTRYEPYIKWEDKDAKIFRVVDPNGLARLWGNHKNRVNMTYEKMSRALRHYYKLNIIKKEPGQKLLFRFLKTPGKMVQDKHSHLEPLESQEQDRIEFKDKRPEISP
Particulars: protein: recombinant; tags: N-terminal GST; dsDNA, one strand shown. The method in brief: as §1

The target in assay [16] is T11, ELF5 (Homo sapiens, UniProt Q9UKW6-2 1-255).
T11 sequence: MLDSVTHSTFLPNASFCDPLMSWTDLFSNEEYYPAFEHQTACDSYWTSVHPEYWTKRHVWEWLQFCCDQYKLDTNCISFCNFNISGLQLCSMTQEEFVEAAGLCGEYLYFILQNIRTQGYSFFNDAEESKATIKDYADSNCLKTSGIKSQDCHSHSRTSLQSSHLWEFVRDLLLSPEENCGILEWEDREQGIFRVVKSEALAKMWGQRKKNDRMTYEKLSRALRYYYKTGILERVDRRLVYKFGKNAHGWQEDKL
As to conditions: protein: recombinant; tags: N-terminal GST; dsDNA, one strand shown. A digest of the protocol: as §1

Assay [17] concerns the target T12, ETV3 (Homo sapiens, UniProt P41162-2 1-143).
T12 sequence: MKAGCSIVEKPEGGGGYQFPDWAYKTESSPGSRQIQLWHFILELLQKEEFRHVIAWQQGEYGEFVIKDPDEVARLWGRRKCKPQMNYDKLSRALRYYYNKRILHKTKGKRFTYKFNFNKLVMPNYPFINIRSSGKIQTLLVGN
Particulars: protein: recombinant; tags: N-terminal GST; dsDNA, one strand shown. A digest of the protocol:
as §1

Assay [18] has as its target ETV6 (Homo sapiens, UniProt P41212 1-452). As to conditions: protein: recombinant; tags: N-terminal GST; dsDNA, one strand shown. The method in brief:
as §1

Chain of ETV1 (P50549 whole entry): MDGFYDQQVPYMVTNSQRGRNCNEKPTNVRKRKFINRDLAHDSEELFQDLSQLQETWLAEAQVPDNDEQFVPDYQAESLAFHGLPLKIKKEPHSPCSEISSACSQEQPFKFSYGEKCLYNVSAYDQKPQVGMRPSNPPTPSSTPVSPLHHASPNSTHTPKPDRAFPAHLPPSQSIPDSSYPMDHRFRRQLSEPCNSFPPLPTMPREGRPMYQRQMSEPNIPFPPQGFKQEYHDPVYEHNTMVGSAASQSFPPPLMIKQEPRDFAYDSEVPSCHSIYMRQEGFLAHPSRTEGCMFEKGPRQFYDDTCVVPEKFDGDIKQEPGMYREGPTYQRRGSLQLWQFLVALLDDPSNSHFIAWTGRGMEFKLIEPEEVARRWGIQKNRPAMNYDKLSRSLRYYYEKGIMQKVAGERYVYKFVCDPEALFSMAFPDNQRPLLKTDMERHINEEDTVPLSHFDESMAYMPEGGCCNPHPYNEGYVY
Chain of HSF1 (Q00613 whole entry): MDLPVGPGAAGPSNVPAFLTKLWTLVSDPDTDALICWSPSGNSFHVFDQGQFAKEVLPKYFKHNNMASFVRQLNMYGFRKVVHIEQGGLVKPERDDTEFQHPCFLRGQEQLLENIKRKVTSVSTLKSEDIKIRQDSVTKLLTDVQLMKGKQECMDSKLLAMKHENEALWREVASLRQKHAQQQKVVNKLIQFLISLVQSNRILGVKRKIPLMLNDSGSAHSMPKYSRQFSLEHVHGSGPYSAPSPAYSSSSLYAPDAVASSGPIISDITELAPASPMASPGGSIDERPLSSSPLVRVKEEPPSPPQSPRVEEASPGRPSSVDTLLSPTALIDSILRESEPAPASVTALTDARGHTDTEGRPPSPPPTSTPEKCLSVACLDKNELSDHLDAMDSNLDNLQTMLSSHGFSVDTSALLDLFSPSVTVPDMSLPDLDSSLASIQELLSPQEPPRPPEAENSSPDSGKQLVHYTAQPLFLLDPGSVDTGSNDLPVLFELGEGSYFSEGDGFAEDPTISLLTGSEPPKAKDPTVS
Chain of ETV5 (P41161 whole entry): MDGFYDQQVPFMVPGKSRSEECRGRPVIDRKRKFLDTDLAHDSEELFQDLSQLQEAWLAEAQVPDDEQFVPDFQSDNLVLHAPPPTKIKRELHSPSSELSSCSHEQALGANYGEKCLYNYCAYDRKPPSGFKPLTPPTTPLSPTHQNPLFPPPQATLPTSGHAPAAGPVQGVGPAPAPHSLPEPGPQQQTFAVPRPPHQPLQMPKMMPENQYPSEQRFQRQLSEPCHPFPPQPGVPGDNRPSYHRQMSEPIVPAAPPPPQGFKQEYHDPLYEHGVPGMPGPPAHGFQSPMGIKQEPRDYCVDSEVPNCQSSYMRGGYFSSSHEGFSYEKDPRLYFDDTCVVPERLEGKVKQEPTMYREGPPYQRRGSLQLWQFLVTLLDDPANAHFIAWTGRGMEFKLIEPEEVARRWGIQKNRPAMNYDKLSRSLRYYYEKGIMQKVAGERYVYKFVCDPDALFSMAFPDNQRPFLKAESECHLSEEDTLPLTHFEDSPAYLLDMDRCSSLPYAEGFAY
Chain of ETV6 (P41212 whole entry): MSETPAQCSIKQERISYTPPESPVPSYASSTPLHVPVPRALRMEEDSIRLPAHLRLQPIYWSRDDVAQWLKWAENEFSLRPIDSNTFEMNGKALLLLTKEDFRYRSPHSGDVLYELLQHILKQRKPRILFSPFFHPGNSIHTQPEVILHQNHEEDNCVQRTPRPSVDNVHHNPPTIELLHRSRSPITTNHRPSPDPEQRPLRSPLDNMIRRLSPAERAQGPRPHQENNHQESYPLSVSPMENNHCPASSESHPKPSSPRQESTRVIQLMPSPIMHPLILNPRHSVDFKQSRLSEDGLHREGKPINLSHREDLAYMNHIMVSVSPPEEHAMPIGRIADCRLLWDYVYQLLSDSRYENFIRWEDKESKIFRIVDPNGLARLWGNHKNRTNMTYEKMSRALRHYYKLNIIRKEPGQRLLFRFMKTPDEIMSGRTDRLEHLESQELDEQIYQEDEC
Chain of CRX (O43186 whole entry): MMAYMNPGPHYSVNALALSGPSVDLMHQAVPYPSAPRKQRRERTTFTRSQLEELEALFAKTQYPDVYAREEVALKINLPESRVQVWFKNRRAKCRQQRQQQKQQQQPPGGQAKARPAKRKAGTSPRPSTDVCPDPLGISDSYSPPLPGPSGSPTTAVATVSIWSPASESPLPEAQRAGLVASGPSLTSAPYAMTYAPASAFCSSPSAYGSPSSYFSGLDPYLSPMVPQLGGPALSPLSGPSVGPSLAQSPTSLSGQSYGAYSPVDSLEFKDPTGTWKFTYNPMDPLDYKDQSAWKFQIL
Chain of ELF4 (Q99607 whole entry): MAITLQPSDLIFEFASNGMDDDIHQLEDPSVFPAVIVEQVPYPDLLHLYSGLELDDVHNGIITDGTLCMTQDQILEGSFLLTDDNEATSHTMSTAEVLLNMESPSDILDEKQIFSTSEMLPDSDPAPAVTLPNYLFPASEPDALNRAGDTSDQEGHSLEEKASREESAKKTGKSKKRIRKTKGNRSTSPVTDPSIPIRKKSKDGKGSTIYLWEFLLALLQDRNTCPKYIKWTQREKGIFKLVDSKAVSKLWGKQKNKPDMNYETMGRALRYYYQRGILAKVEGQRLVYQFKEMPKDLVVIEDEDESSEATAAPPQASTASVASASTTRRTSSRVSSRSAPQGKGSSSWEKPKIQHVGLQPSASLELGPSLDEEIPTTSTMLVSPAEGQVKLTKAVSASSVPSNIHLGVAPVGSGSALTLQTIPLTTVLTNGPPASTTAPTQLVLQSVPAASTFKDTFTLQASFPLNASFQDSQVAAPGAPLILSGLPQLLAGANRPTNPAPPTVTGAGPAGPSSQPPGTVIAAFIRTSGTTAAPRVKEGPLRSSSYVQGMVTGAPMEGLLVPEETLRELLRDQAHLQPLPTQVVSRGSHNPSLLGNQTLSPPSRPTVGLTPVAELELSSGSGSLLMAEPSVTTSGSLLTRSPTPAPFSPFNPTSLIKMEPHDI

Turning to TCCGGT, the binding signal in [1] is 6.6 fold enrichment (6-mer frequency, TF over GST control); in assay [2] it was 3.98 fold enrichment (6-mer frequency, TF over GST control); in assay [3], 1.09 fold enrichment (6-mer frequency, TF over GST control); in assay [4] it was 3.59 fold enrichment (6-mer frequency, TF over GST control); in assay [5], 3.32 fold enrichment (6-mer frequency, TF over GST control); in assay [6], 3.14 fold enrichment (6-mer frequency, TF over GST control). In addition, the binding signal in assay [7] was 3.65 fold enrichment (6-mer frequency, TF over GST control); in [8], 3.41 fold enrichment (6-mer frequency, TF over GST control); in assay [9], 1.04 fold enrichment (6-mer frequency, TF over GST control); in [10], 3.87 fold enrichment (6-mer frequency, TF over GST control); in [11] it was 3.43 fold enrichment (6-mer frequency, TF over GST control); in assay [12], 3.57 fold enrichment (6-mer frequency, TF over GST control). Also, the binding signal in assay [13] is 3.76 fold enrichment (6-mer frequency, TF over GST control); in assay [14] it was 5.35 fold enrichment (6-mer frequency, TF over GST control); in [15], 3.35 fold enrichment (6-mer frequency, TF over GST control); in [16], 4.56 fold enrichment (6-mer frequency, TF over GST control); in assay [17], 4.02 fold enrichment (6-mer frequency, TF over GST control); in assay [18], 4.04 fold enrichment (6-mer frequency, TF over GST control).
